The list is not random: actives were taken first. Their share in the collection is about 3.5%.
Giardia FBPA inh – qHTS Assay for Inhibitors of Fructose-1,6-bisphosphate Aldolase from Giardia Lamblia; Potency, µM (top dose mostly 59.6 µM), usual class: inhibitors; 0.71% of 290,000 active; purified Giardia FBPA; A8B2U2; also: nearly all actives have a fitted effect of over 55% in size
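Giardia FBPA (40 nM reagent) was preincubated 10 min at RT with compound (up to 57.5 uM final), then substrate plus GAPDH/TPI/NAD/arsenate coupling system with diaphorase/resazurin was added; resorufin fluorescence (525/598 nm) was read after 20 min.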
RE007 growth inh – qHTS Assay for Inhibitors of the HIV-1 protein Vpr | S. pombe RE007 Vpr strain, BacTiter-Glo ATP luminescence, 24 h | 0.21% of 360,000 active | AID 651644, 2012 | Potency, µM (series often up to 92.2 µM), usual class: inhibitors; active = well fitted falling curve with a large enough effect; inconclusive = small, poorly fitted or top-dose-only effect; inactive = no such curve, though single readings can be large or run the other way; also: nearly all actives have a fitted effect of over 50% in size
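Fission yeast RE007 carrying one integrated HIV-1 vpr copy, seeded at OD 0.01 in PMG+AL medium with 23 nL pinned compound. Grown 24 h at 30 degrees; viability read by BacTiter-Glo luminescence after 5 min.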
NS1 function inh – qHTS Assay for Inhibitors of Influenza NS1 Protein Function; 0.4% of 270,000 active; Potency, µM (highest dose often 46.1 µM); calls by dose curve; also: actives are rising curves; nearly all actives have a fitted effect of over 50% in size
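OD600 was taken as the measure of yeast growth restored by compound in an NS1-expressing S. cerevisiae strain. Cells had been washed out of glucose medium and diluted 1:100 into galactose -URA medium, pH 6.0.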
Sm TGR inh – qHTS Assay for the Inhibitors of Schistosoma Mansoni Peroxiredoxins; Schistosoma mansoni thioredoxin glutathione reductase (TGR), Q962Y6; purified TGR, DTNB reduction, TNB absorbance 405 nm; Potency, µM (top dose mostly 114 µM), most hits filed as inhibitors; 3% of 360,000 active; AID 485364, 2010; also: nearly all actives have a fitted effect of over 60% in size
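TGR 20 nM + NADPH 100 uM (dispensed conc.), cpd preinc 15 min RT; start with NADPH (500 uM addition) then DTNB (15 mM addition). Kinetic TNB absorbance, 405 nm filter. Four-parameter Hill fit across titration.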
TbPYK inhibitor – qHTS of Trypanosoma Brucei Inhibitors | pyruvate kinase (Trypanosoma brucei), Q57TT1 | TbPYK enzyme, Kinase-Glo Plus ATP luminescence, 45 min | Potency, µM (doses to about 76.8 µM), actives largely listed as inhibitors | 0.12% of 410,000 active | AID 624173, 2012; also: nearly all actives have a fitted effect of over 50% in size
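Luminescent Kinase-Glo Plus end-point after 45 min room-temperature reaction of T. brucei pyruvate kinase started with 130 uM ADP (final). Buffer TEA 50 mM pH 7.2 with KCl, MgCl2, BSA, Tween-20; titration-based qHTS with fitted concentration-effect curves.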
LmPK inhibitor – qHTS Assay for Inhibitors of Leishmania Mexicana Pyruvate Kinase (LmPK); 0.37% of 290,000 active; Potency, µM (series often up to 57.5 µM), actives largely listed as inhibitors; purified LmPK, Kinase-Glo ATP luminescence, 1 h; AID 1721, 2009
Target sequence (Q27686 whole entry, looked up): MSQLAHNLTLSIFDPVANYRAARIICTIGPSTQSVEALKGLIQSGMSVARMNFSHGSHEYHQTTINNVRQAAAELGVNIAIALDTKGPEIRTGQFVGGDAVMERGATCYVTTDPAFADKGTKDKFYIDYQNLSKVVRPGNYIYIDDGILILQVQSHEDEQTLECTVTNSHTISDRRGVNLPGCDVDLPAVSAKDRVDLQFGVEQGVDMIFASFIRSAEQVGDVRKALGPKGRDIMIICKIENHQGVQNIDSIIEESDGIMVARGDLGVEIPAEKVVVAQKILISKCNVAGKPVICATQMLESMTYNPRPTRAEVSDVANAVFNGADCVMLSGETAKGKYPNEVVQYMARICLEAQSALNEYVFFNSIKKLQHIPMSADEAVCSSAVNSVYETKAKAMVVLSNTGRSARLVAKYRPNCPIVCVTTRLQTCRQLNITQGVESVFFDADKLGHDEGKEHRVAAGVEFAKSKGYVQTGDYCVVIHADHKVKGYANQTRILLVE
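Purified LmPK (0.1 nM) converted ADP (0.1 mM) to ATP with PEP (0.5 mM) in imidazole buffer pH 7.2 with KCl and MgCl2, 1 h at room temperature. ATP was read by Kinase-Glo luminescence; data normalized to uninhibited and no-enzyme controls.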
Hits are given with their value; i = inactive; ? = inconclusive; nt = not tested or not shown; [ ] = another dose, or the depositor's remark. Unless noted, calls follow the shape of the dose curve; as a rule, active = well fitted curve in the direction sought with a large enough effect; inconclusive = small, poorly fitted or top-dose-only effect, or another doubt; inactive = no such curve, though single readings can be large; an effect the other way counts as inactive or inconclusive.

SMILES	Giardia FBPA inh	RE007 growth inh	NS1 function inh	Sm TGR inh	TbPYK inhibitor	LmPK inhibitor
CCN=c1sc(C(=O)NCCc2ccccc2)cc(=O)n1CC	i	i	i	20µM	i	i
Cc1cccc(N2CCN(C(=O)CCc3c(C)nc4c(c3C)c(=O)n(C)c(=O)n4C)CC2)c1C	nt	nt	nt	i	i	nt
COc1ccc(Cl)cc1NC(=O)CN1C(=O)C(C)(C)c2cc(S(=O)(=O)N3CCCCC3)ccc21	nt	nt	nt	i	i	nt
Cc1ccc(NC(=S)NCC23C=CC(O2)C2C(=O)N(c4ccc(C)cc4)C(=O)C23)cc1 (stereo not drawn)	i	8.9µM	i	5µM	i	i
O=C1NC(=O)N(Cc2ccccc2)C(=O)/C1=C/c1cnc(-c2ccccc2)nc1	i	i	nt	10µM	i	i
CCc1ccc2[nH]c(=O)c(C(c3nnnn3Cc3ccccc3)N3CCOCC3)cc2c1 (stereo not drawn)	i	i	i	i	i	i
O=C(Nc1ccc2nc(-c3ccco3)c(-c3ccco3)nc2c1)N1CCN(c2ccccn2)CC1	?	i	?	2µM	?	i
COc1cc(NC(=O)C2CCN(S(=O)(=O)c3c(C)noc3/C=C/c3c(C)cc(C)cc3C)CC2)cc(OC)c1	nt	nt	nt	i	i	nt
CC(C)C1NC2(C(=O)c3ccccc3C2=O)C2C(=O)N(c3ccc(F)cc3)C(=O)C12 (stereo not drawn)	i	i	i	2µM	i	i
O=C(Nc1nc2ccc(F)cc2s1)c1nc(S(=O)(=O)Cc2ccccc2)ncc1Cl	nt	nt	nt	?	i	nt
Cc1cc(NC(=O)c2ccc(-c3ccccc3[N+](=O)[O-])o2)no1	nt	i	nt	nt	i	nt
Cc1ccc(/C=C/C(=O)Nc2ncc(C)s2)o1	?	i	i	25µM	?	i
CCOC(=O)c1c(NC(C)=O)sc2c(O)c(Br)cc(Br)c12	?	i	i	40µM	i	i
C[n+]1ccccc1/C=C/c1ccc(C#N)cc1	?	i	i	44.7µM	?	i
O=C(O)CCc1ccc(-c2ccc(Cl)cc2)n1-c1cccc(C(F)(F)F)c1	nt	nt	nt	25µM	i	nt
COc1ccccc1-c1cc(C(F)(F)F)nc(S(=O)(=O)CCCC(=O)N2CCCCC2C)n1 (stereo not drawn)	i	i	i	22.4µM	i	i
CCn1cc(C(=O)NCCc2ccc(Cl)cc2)c(=O)c2cc(S(=O)(=O)N3CCOCC3)ccc21	nt	nt	nt	i	i	nt
O=C(Nc1ccccc1)c1ccccc1O	i	i	i	i	i	i
CCc1ccc(NC(=O)Cn2c(=O)n(Cc3nc(C)no3)c(=O)c3cc4c(cc32)OCO4)cc1	nt	nt	nt	i	i	nt
CCC(=O)Nc1cc(OC)c(NC(=O)c2ccccc2)cc1OC	i	i	i	i	i	i
O=C(CC1OC(=O)c2ccccc21)Nc1ccccc1N1CCOCC1 (stereo not drawn)	i	i	i	i	i	i
O=C(C[n+]1ccc(-c2cc(C(=O)Nc3cccc(C(F)(F)F)c3)c3ccccc3n2)cc1)c1cccc([N+](=O)[O-])c1	i	i	nt	45µM	i	?
CC1(C)Cc2c(c(-c3ccco3)[nH]c(=O)c2C#N)CS1	17.7µM	i	i	31.6µM	i	i
N#CC(C#N)=Cc1ccc([N+](=O)[O-])c(O)c1	?	nt	i	nt	nt	nt
N#CC1=C(N)C(C#N)(C#N)C(c2cccnc2)C2CCCC=C12 (stereo not drawn)	4.5µM	nt	i	i	nt	i
SMILES	Giardia FBPA inh	RE007 growth inh	NS1 function inh	Sm TGR inh	TbPYK inhibitor	LmPK inhibitor
COc1ccc(N2C(=O)CC(Sc3n[nH]c(-c4ccccc4)n3)C2=O)cc1 (stereo not drawn)	i	18µM	i	0.32µM	i	i
O=C1NC(=O)N(Cc2ccc(F)cc2)C(=O)/C1=C\c1ccoc1	i	i	i	?	i	i
Cc1cccnc1Nc1nc(-c2ccccn2)cs1	?	40µM	i	i	i	i
Cc1cccc(NC(=O)C2CCCN(S(=O)(=O)c3ccc(Br)s3)C2)c1 (stereo not drawn)	nt	nt	nt	i	i	nt
Cc1ccc(C)c(NC(=S)c2ccccn2)c1	i	?	i	i	i	i
O=C(CCS(=O)(=O)c1ccccc1)Nc1nncs1	i	i	i	20µM	i	i
COCCCNC(=O)C1CCN(c2nc3ccc(Cl)cc3[nH]2)CC1	nt	nt	nt	i	i[15.4 µM]	nt
COc1cccc(CSc2nnc(-c3ccco3)n2C)c1	i	i	i	40µM	i	i
COC(=O)C1=C(C(=O)OC)[C@@H]2N(C)c3ccc(OC)cc3[C@@]23C[C@@H](C(=O)OC)N(S(=O)(=O)c2c(C)noc2C)C3=N1	i[12.9 µM]	nt	nt	nt	nt	i[11.5 µM]
COc1ccc(C(=O)CCNc2cccc(Cl)c2)cc1	i	i	i	45µM	i	i
O=c1c(O)cc(C2Oc3cc(O)cc(O)c3CC2O)cc2c(C3Oc4cc(O)cc(O)c4CC3O)cc(O)c(O)c12 (stereo not drawn)	0.89µM	nt	nt	nt	nt	nt
COC(C[C@H](O)CC(=O)[C@H](C)OCc1ccccc1)OC	i	i	i	45µM	i	i
O=C1C2C3C=CC(C3)C2C(=O)N1c1ccc2c(c1)OCO2 (stereo not drawn)	i	i	i	i	i	i
N#CC1=C(S)N(c2ccccc2)C(c2ccc(-c3ccc(Cl)c(Cl)c3)o2)NC1=O (stereo not drawn)	i	i	i	14µM	i	i
Cc1nnc2n(C3CCCCC3)c(=O)c3c4c(sc3n12)COC(C)(C)C4	i	i	i	40µM	i	i
O=C(Nc1ccc(F)cc1)C1CCN(S(=O)(=O)c2ccc3c(c2)CCCN3C(=O)C2CCC2)CC1	nt	nt	nt	i	i	nt
CC(C)Oc1ccc(C(=O)N(Cc2ccc(N(C)C)cc2)Cc2ccco2)cc1	nt	nt	nt	i	i	nt
Cc1cccc(-c2nnc(SCc3cc(=O)c4cccc(Cl)c4[nH]3)n2C)c1	nt	nt	nt	i	i	nt
CCCc1cnc2c(c1SCC(=O)N1CCC(C)CC1)c(=O)n(C)c(=O)n2C	nt	nt	nt	i	i	nt
CC(=O)c1cccc(NC(=O)CSc2nnc(C(C)N(C)C)n2Cc2ccccc2)c1 (stereo not drawn)	i	i	i	25µM	i	i
O=C(NCCc1ccccc1)c1ccc2c(=O)[nH]c3c(C(=O)NCC4CCCO4)sc(=S)n3c2c1 (stereo not drawn)	nt	i	i	i	i	i
CCN1C(=O)NC(c2ccccc2)C1=O (stereo not drawn)	nt	i	nt	i	i	nt
CSc1ccccc1C(=O)NC(C)c1ccc(-n2ccnc2)cc1 (stereo not drawn)	nt	i	i	5.62µM	i	i
Cc1cc(NC(=O)CN2C(=O)CC(c3ccco3)Sc3ccccc32)no1 (stereo not drawn)	i	i	?	16µM	i	i
N=c1c(C(=O)NCC2CCCO2)cc2c(=O)n3ccccc3nc2n1CCCO (stereo not drawn)	nt	nt	nt	i	i	nt
COc1ccc(N2C(=O)CC(N3CCN(c4ccc(S(=O)(=O)N5CCCC5)cc4)CC3)C2=O)cc1 (stereo not drawn)	i	i	i	?	i	i
CC(=O)C(Sc1nccc(-c2cccs2)n1)C(C)=O	18µM	?	nt	i	i	i
Cn1cc(C(c2ccccc2)c2ccc(Cl)s2)c2ccccc21 (stereo not drawn)	nt	nt	nt	i	i	nt
O=[N+]([O-])c1cc(O)c2ncccc2c1	?	7.9µM	nt	i	i	i
CC(=O)c1cccc(NC(=O)CCc2c(C)nc3nc(CN)nn3c2C)c1	nt	nt	nt	i	i	nt

Bioassay records: PubChem, National Center for Advancing Translational Sciences (NCATS)
